According to PubChem BioAssay AID2013 (Sanford-Burnham Center for Chemical Genomics, 2009):
Screen size: about 290,000 compounds; about 370 (0.13%) were called active.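 The calls were made as follows: active = spots per cell inhibited over 60%, with over 100 cells counted and total cytoplasm intensity under 500,000; inconclusive = wells with under 100 cells, flagged as likely toxic; inactive = the rest.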 This excerpt belongs to a sample that is enriched for actives. Measured potencies and affinities stand elsewhere.

Each compound was assayed against G-protein coupled receptor 55 (Homo sapiens) (UniProt Q9Y2T6) (assay: GPR55 antagonists blocking LPI-driven arrestin recruitment, primary screen, imaging, U2OS, beta-arrestin-GFP, LPI agonist (AID 2013;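 also: U2OS cells stably carrying GPR55 and arrestin-GFP stimulated by 5 µM LPI near EC80; imaged beta-arrestin-GFP aggregate spots per cell after agonist stimulation; plate controls were LPI-stimulated DMSO wells for no effect and DMSO wells without LPI for full effect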)). Conditions: U2OS GPR55 beta-arrestin-GFP translocation imaging, LPI antagonism; at 10 µM; hits give high values.
Chain of G-protein coupled receptor 55 (Homo sapiens) (Q9Y2T6 whole entry, looked up): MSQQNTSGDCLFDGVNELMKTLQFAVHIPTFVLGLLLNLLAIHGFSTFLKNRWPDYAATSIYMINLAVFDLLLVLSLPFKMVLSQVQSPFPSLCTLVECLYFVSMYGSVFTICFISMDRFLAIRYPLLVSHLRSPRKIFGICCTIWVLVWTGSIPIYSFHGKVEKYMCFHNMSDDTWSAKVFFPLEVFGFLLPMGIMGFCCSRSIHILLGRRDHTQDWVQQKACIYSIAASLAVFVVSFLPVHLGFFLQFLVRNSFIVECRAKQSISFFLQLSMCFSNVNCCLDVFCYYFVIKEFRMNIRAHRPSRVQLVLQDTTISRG

inhibition, inactive:
Cc1ccc(/C=C2/N=C(c3ccccc3)NNC2=O)cc1 -5.1%
Cc1cc(/C=C2\SC(=O)N(C)C2=O)c(C)n1-c1ccc(S(N)(=O)=O)cc1 5%
CCN(C(=O)CC(C)C)c1nnc(Cn2nnc3ccccc32)s1 6.1%
CCC(C)n1c(SCC(=O)Nc2cc(C)on2)nc2ccccc2c1=O (stereo not given) 15.5%
COc1cccc(OC)c1C1=NC(C)(C)CO1 6.1%
COc1ccc(N2C(=O)CCC2=O)c(OC)c1 1.4%
Cc1ccccc1NC1=C/C(=N\S(=O)(=O)c2cccs2)c2ccccc2C1=O -11.4%
Cc1cc2c3c(c1)C1(SCC(=O)N1c1ccc(F)cc1)C(=O)N3C(C)(C)CC2C (stereo not given) 26.5%
COCCNC(=S)N(CCc1c(C)[nH]c2ccc(Cl)cc12)Cc1cccs1 21.1%
Cc1ccc(/C=C/C(=O)O)cc1S(=O)(=O)N1CCCc2ccccc21 9.5%
CCn1c(=N)c(C(=O)OC)cc2c(=O)n3ccccc3nc21 -3.4%
Cc1ccc(CNC(=O)C(NS(=O)(=O)c2ccc3nc(C)sc3c2)C(C)C)cc1 (stereo not given) 3.8%
O=S1(=O)Cc2cc3ccccc3cc2C1 16.4%
COc1ccc(C(CNC(=O)C(C)(C)Oc2ccc(Cl)cc2)N2CCCCC2)cc1 (stereo not given) 3.2%
COc1ccc(Cn2ccnc2SCC(=O)Nc2nnc(C)s2)cc1 -0.9%
CSc1c(CC(=O)Nc2ccccc2)n(C)c2ccccc12 -1%
O=S(=O)(Nc1ccc(Cc2ccncc2)cc1)c1ccc(Br)cc1 2.9%
O=C(NC12CC3CC(CC(C3)C1)C2)c1ccc(-c2cccc(Cl)c2)o1 2.9%
COC(=O)c1c(-c2ccccc2)csc1N 1.1%
Cc1cc(O)c(C(C)C)cc1C1(c2cc(C(C)C)c(O)cc2C)OC(=O)c2ccccc21 6.1%
COc1cccc(NC(=O)CN(C)CC(=O)Nc2cccc(C(F)(F)F)c2)c1 -8.3%
O=[N+]([O-])c1ccc(C2CNC(c3ccccc3)O2)cc1 (stereo not given) 7.3%
CCCn1cc(S(=O)(=O)c2ccccc2)c(=O)c2cc(F)c(N3CCN(C)CC3)cc21 7.5%
C[C@H](NC(=O)c1[nH]cnc1C(=O)Nc1ccc(CNC(=O)OC(C)(C)C)cc1)C(=O)OCc1ccccc1 1.5%
CCOC(=O)c1cn(CC2CC2)c2cc(F)c(F)cc2c1=O -1.8%
CCN(CC)c1ccc(/C=N/n2c(C)nc3ccccc3c2=O)cc1 -7.1%
COc1ccc(OC)c(-c2csc(NC(=O)c3ccc(OCC4CCCO4)cc3)n2)c1 (stereo not given) -3%
O=C(OCn1ncc(Cl)c(Cl)c1=O)c1ccc(F)cc1 1.3%
CSc1ccc(CN(C)C(=O)c2cc(=O)c3ccccc3o2)cc1 -0.8%
COc1cc(C(=O)NCc2nnc(SCC(=O)Nc3nc4ccccc4s3)o2)cc(OC)c1OC -13.1%
Cc1ccc(NC(=S)N(CCCN2CCOCC2)Cc2cccs2)c(C)c1 25.2%
CN1CCN(CC(O)Cn2c3ccccc3c3ccccc32)CC1 (stereo not given) -3.3%
CCCCNC(=O)CN1C(=O)C(CC)Oc2ccc(Cl)cc21 (stereo not given) 2.3%
CCOC(=O)N1CCN(Cc2nc3c(c(=O)n(C)c(=O)n3C)n2CCC(C)C)CC1 -1.3%
Cc1ccc(-n2ncc3c2CC(C)(C)CC3NC(=O)C2CCOCC2)cc1 (stereo not given) 9.6%
COCCCNC(=O)CCc1ccccc1 -1.2%
Cc1cc(F)ccc1NC(=O)C1CCN(S(=O)(=O)c2ccc3c(c2)CCCC(=O)N3)CC1 8.1%
Cc1cc(C)nc(NNC(=O)NC2CCCCC2)n1 -10.6%
O=C(Nc1ccccc1)c1ccccc1Oc1ccc(C(F)(F)F)cc1[N+](=O)[O-] 5.3%
COc1cccc(NC(=O)C(=O)N/N=C/c2ccc3c(c2)OCO3)c1 14.8%
O=[N+]([O-])c1ccc(S(=O)(=O)NCCN2CCOCC2)cc1 11.3%
CC1=CC(C)(C)N2C(=O)C3(NCCc4c3[nH]c3ccccc43)c3cccc1c32 (stereo not given) 18.2%
Clc1nc(CN2CCOCC2)nc2sc3c(c12)CCC3 19%
CC(c1ccccc1C(O)(c1ccccc1)c1ccccc1)N(C)C (stereo not given) 6.4%
CC1CCN(CCc2nc3cc(NS(=O)(=O)c4ccccc4)ccc3n2C)CC1 -11.2%
Cc1cccc(OCC(=O)N2CCOCC2)c1 15.3%
COc1ccc(-c2ccc(-c3nnc(Cc4ccc(OC)c(OC)c4)o3)cc2)cc1 -4.2%
CCOC(=O)/C(=C\c1ccccc1)C(=O)c1cc(C(C)=O)c(Nc2ccccc2)s1 -0.8%
COc1ccccc1CNC(=O)C1CCN(S(=O)(=O)c2ccc(-n3cnnn3)cc2)CC1 1%
NC(=O)C1CCN(C(=O)C2CC(=O)N(c3ccc(F)cc3)C2)CC1 (stereo not given) -0.2%
C/C(=N\Nc1ccc(Cl)c(C(=O)O)c1)c1cccc2ccccc12 -3.2%
O=C1C(=O)c2ccc(-c3ccccc3)cc2-c2ccccc21 -5.5%
COc1ccc(-n2cnnc2SCC(=O)Nc2ccc(C(N)=O)cc2)cc1 -2.8%
Cc1cccc(NC(=O)C2C3C=CC4(O3)C2C(=O)N(CCCN2CCCC2)C4C(=O)NC2CCCC(C)C2C)c1 (stereo not given) -6.5%
CC1NC(=S)N(C2CCCCC2)C1=O (stereo not given) 2.5%
Cc1c(CCOC(=O)CC23CC4CC(CC(C4)C2)C3)sc[n+]1CC(=O)c1ccc(Br)cc1 58.4%
COc1ccc(S(=O)(=O)N2CCCOC2CNC(=O)C(=O)NCc2ccccc2F)cc1C (stereo not given) 22%
O=C(Nc1ccc(F)cc1F)c1c(C(F)(F)F)ccnc1Oc1cccc(C(F)(F)F)c1 6.9%
CC(=O)/C(=C\N(C)C)Sc1ccc(Cl)cc1 0.6%
O=C(c1cccnc1)N1CCN(C(=O)c2cccc(Cl)c2)CC1 -12.2%
Cc1cc(NC(=O)NC2CCCN2S(=O)(=O)c2ccc(Cl)cc2)no1 (stereo not given) 8.3%
CCOC(=O)C(C)(C)N(Cc1ccc(Cl)cc1)S(=O)(=O)c1ccc(Cl)c([N+](=O)[O-])c1 44.2%
CCCN1C=CC(=CC=C(C#N)C#N)C=C1 52.4%
COc1ccc(CCNC(=O)C/C(C)=N/NC(=O)c2ccc([N+](=O)[O-])cc2Cl)cc1OC 5.9%
O=C(CCCn1c(=S)[nH]c2cc3c(cc2c1=O)OCO3)N1CCN(c2ccccn2)CC1 10.5%
CC1CC(C)CN(C(=O)C(C)N(C)CC(=O)Nc2ccc(Cl)cc2)C1 (stereo not given) 12.3%
CCCn1c2c(c(O)c(C(=O)Nc3ncccc3O)c1=O)CCCC2 -10.6%
O=C(O)c1cc(NC(=O)c2ccc(Cl)c([N+](=O)[O-])c2)cc(C(=O)O)c1 6.4%
Cc1cccc(N(C)C(=O)c2cc(S(=O)(=O)N3CCc4ccccc43)cn2C)c1 8.9%
O=C(COC(=O)c1cc(S(=O)(=O)N2CCc3ccccc3C2)ccc1Cl)NCc1ccco1 7.3%
COc1ccc(S(=O)(=O)CC(=O)c2cc3cccc(C)c3oc2=O)cc1 -0.3%
CCN(CC1COc2ccccc2O1)C(=S)Nc1ccc(F)cc1 (stereo not given) 8.3%
Cc1ccc(C)c(NC(=O)NNC(=O)CCc2ccccc2)c1 11%
O=C(O)CN1C(=O)/C(=C/c2ccc(SCc3ccccc3)o2)SC1=S 4.7%
COc1c(F)c(F)c(C(=O)Nc2ccc(NC(=O)c3ccco3)cc2)c(F)c1F 9.4%
Cn1c(=O)n(CCc2ccccc2)c(=O)c2c1nc1n2CCCN1c1ccccc1 8.1%
COC(=O)c1ccc(C#Cc2ccccc2)o1 -12.1%
CC(=O)N(c1ccccc1)C1CC(C)N(C(=O)c2ccccc2)c2ccccc21 (stereo not given) 13.6%
CCN(C(=O)CSc1nc(-c2ccccc2)c(-c2ccccc2)[nH]1)C1CCS(=O)(=O)C1 (stereo not given) 15.5%
CC(NC(=O)Cn1nc(C(=O)O)c2ccccc2c1=O)C12CC3CC(CC(C3)C1)C2 (stereo not given) -2.7%
COc1ccc(CNc2nc3c(c(C(F)(F)F)n2)CCCCC3)cc1 13.2%
COC(=O)c1ccc2c(c1)C(C)(C)C(/C=C/c1ccccc1O)=[N+]2C 11.5%
COc1cc(S(=O)(=O)NC2CCCC2)c(OC)cc1Cl -2.6%
Cc1cc(C(=O)NCC(=O)O)c(C)o1 2.3%
COC(=O)c1cnc(SCC(=O)c2ccccc2)n1C 2%
COc1ccc(S(=O)(=O)n2nc(-c3cc(OC)c(OC)c(OC)c3)cc2N)cc1OC -6.7%
Cc1ccc(NC(=O)Nc2cnccn2)c(C)c1 1.4%
CCCN1CNC(=S)N(c2ccccc2OC)C1 10%
CN(C)c1cc(Nc2cccc(O)c2)c([N+](=O)[O-])c2nonc12 -9.3%
COCCN=C1N[C@@H](c2ccccc2)C(C(=O)OC)=C(C)N1Cc1ccccc1 31.4%
Cc1cc(/C=C2\SC(N)=NC2=O)c(C)n1-c1ccccc1 -9.3%

inhibition, active:
C=CCN(C(=O)CNC(=O)c1ccco1)C(C(=O)NC1CCCCC1)c1ccc(F)cc1 (stereo not given) 73.3%
O=C(O)c1cc(-c2ccc(/C=C3/SC(=S)N(Cc4ccccc4)C3=O)o2)ccc1Cl 61.2%
N=c1c2c(-c3ccccc3)c(-c3ccccc3)n(Cc3ccco3)c2ncn1Cc1ccccc1 70.9%
CCOC(=O)c1c(CSC(=N)N)n(-c2ccc(Br)cc2)c2cc(Br)c(OC(C)=O)cc12 89.3%
